Measurements from PubChem BioAssay (NCI).
The panel holds about 83,000 compounds, 20% with a hit somewhere; the sample as a whole holds those more often.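 Compound tested at a single concentration for 48 hours in 96-well plates; a percent growth value below 10 was scored as active.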 Activity calls are given as the source filed them.

Key:
Assay in all cases: NCI-60 one-dose screen, 48 h (100 = growth as untreated, 0 = no growth, -100 = all killed)
Details in all cases: 10 µM unless noted
SR leukemia = system: SR leukemia
RPMI-8226 leukemia = system: RPMI-8226 leukemia
OVCAR-8 ovarian = system: OVCAR-8 ovarian
OVCAR-5 ovarian = system: OVCAR-5 ovarian
OVCAR-4 ovarian = system: OVCAR-4 ovarian
SK-OV-3 ovarian = system: SK-OV-3 ovarian
IGROV1 ovarian = system: IGROV1 ovarian
OVCAR-3 ovarian = system: OVCAR-3 ovarian
HS 578T breast = system: HS 578T breast
NCI/ADR-RES ovarian = system: NCI/ADR-RES ovarian
T-47D breast = system: T-47D breast
BT-549 breast = system: BT-549 breast
MDA-MB-435 melanoma = system: MDA-MB-435 melanoma
SW-620 colon = system: SW-620 colon
MCF7 breast = system: MCF7 breast
HCT-116 colon = system: HCT-116 colon
HCC-2998 colon = system: HCC-2998 colon
KM12 colon = system: KM12 colon

Measured: growth

c1ccc(Nc2nc(Nc3ccccc3)nc(Nc3ccccc3)n2)cc1
inactive: SR leukemia 69.8% | RPMI-8226 leukemia 74.5% | OVCAR-8 ovarian 92.2% | OVCAR-5 ovarian 97.1% | OVCAR-4 ovarian 81.2% | SK-OV-3 ovarian 92.7% | IGROV1 ovarian 62.5% | OVCAR-3 ovarian 96.4% | HS 578T breast 107% | NCI/ADR-RES ovarian 77.9% | T-47D breast 71.9% | BT-549 breast 114% | MDA-MB-435 melanoma 89.7% | SW-620 colon 88.9% | MCF7 breast 65% | HCT-116 colon 82% | HCC-2998 colon 85.6% | KM12 colon 84.4%

Cc1cc(N/N=C/c2nc(-c3ccc(Br)cc3)oc2C)c2cc(Br)ccc2n1
inactive: OVCAR-8 ovarian 12% | OVCAR-5 ovarian 95.6% | SK-OV-3 ovarian 105% | IGROV1 ovarian 78.8% | HS 578T breast 85.5% | NCI/ADR-RES ovarian 35% | T-47D breast 89.8% | BT-549 breast 93.1% | HCT-116 colon 16.1% | HCC-2998 colon 94.7% | KM12 colon 60.2%
active: SR leukemia 2.16% | RPMI-8226 leukemia -9.38% | OVCAR-4 ovarian -83.5% | OVCAR-3 ovarian -13.4% | MDA-MB-435 melanoma -11.2% | SW-620 colon -46.5% | MCF7 breast -78.7%

O=C1NN(C(=O)c2ccc(Cl)cc2)C(c2ccccc2)=N/C1=C\c1ccc(F)cc1
inactive: SR leukemia 80.2% | RPMI-8226 leukemia 60.3% | OVCAR-8 ovarian 86.6% | OVCAR-5 ovarian 88.8% | OVCAR-4 ovarian 99.1% | SK-OV-3 ovarian 97.4% | IGROV1 ovarian 87.6% | OVCAR-3 ovarian 98.7% | HS 578T breast 95.2% | NCI/ADR-RES ovarian 66.7% | T-47D breast 80.7% | BT-549 breast 78.9% | MDA-MB-435 melanoma 91.5% | SW-620 colon 42.5% | MCF7 breast 98.2% | HCT-116 colon 62.9% | HCC-2998 colon 95.3% | KM12 colon 59.1%

NC1N=C(SCC(=O)N2CCN(c3cc4c(cc3F)c(=O)c(C(=O)O)cn4C3CC3)CC2)NC(=O)/C1=C/c1ccc(Cl)cc1 (stereo unspecified)
inactive: SR leukemia 110% | RPMI-8226 leukemia 101% | OVCAR-8 ovarian 102% | OVCAR-5 ovarian 104% | OVCAR-4 ovarian 99.5% | SK-OV-3 ovarian 114% | IGROV1 ovarian 104% | OVCAR-3 ovarian 109% | HS 578T breast 106% | NCI/ADR-RES ovarian 105% | T-47D breast 97.9% | BT-549 breast 122% | MDA-MB-435 melanoma 105% | SW-620 colon 104% | MCF7 breast 105% | HCT-116 colon 101% | HCC-2998 colon 109% | KM12 colon 107%

CN1C(=O)N(C)C2C1NN=c1s/c(=C\C=C\c3ccccc3)c(=O)n12 (stereo unspecified)
inactive: SR leukemia 24.3% | RPMI-8226 leukemia 84.9% | OVCAR-8 ovarian 79.7% | OVCAR-5 ovarian 85.9% | OVCAR-4 ovarian 81.9% | SK-OV-3 ovarian 65.7% | IGROV1 ovarian 50.7% | OVCAR-3 ovarian 12% | HS 578T breast 59.6% | NCI/ADR-RES ovarian 36.4% | T-47D breast 53.1% | BT-549 breast 55.2% | SW-620 colon 40% | HCT-116 colon 31.8% | HCC-2998 colon 63.1% | KM12 colon 23.2%
active: MDA-MB-435 melanoma 4.66% | MCF7 breast -94.6%

Nc1nc(Nc2cc(Cl)cc(Cl)c2)nn1S(=O)(=O)c1ccc2ccccc2c1
inactive: SR leukemia 46.3% | RPMI-8226 leukemia 66.5% | OVCAR-8 ovarian 40.6% | OVCAR-5 ovarian 68.3% | OVCAR-4 ovarian 72.5% | SK-OV-3 ovarian 59.5% | IGROV1 ovarian 20.3% | OVCAR-3 ovarian 60.1% | HS 578T breast 40.5% | NCI/ADR-RES ovarian 37.1% | T-47D breast 46% | BT-549 breast 90.7% | MDA-MB-435 melanoma 77.5% | SW-620 colon 67.6% | MCF7 breast 32.8% | HCT-116 colon 33.5% | HCC-2998 colon 68.3% | KM12 colon 21.9%

Cc1ccc(S(=O)(=O)NCCNc2nccc(-c3c(-c4cccc(N)c4)nc4sccn34)n2)cc1
inactive: SR leukemia 95.9% | RPMI-8226 leukemia 74.7% | OVCAR-8 ovarian 91.4% | OVCAR-5 ovarian 123% | OVCAR-4 ovarian 58.8% | SK-OV-3 ovarian 103% | IGROV1 ovarian 86.6% | OVCAR-3 ovarian 87.4% | HS 578T breast 99.5% | NCI/ADR-RES ovarian 90.8% | T-47D breast 51.7% | BT-549 breast 87.5% | MDA-MB-435 melanoma 93.5% | SW-620 colon 123% | MCF7 breast 83.4% | HCT-116 colon 99.2% | HCC-2998 colon 132% | KM12 colon 92.2%

S=c1[nH]nc(-c2cc3ccc2CCc2ccc(cc2)CC3)n1-c1ccccc1
inactive: SR leukemia 96.6% | RPMI-8226 leukemia 94.5% | OVCAR-8 ovarian 102% | OVCAR-5 ovarian 103% | OVCAR-4 ovarian 83.1% | SK-OV-3 ovarian 111% | IGROV1 ovarian 100% | OVCAR-3 ovarian 104% | HS 578T breast 116% | NCI/ADR-RES ovarian 99.8% | T-47D breast 89.1% | BT-549 breast 108% | MDA-MB-435 melanoma 93.3% | SW-620 colon 97.5% | MCF7 breast 85.3% | HCT-116 colon 88.1% | HCC-2998 colon 113% | KM12 colon 98.2%

O=[N+]([O-])c1cnc(Sc2ccncn2)s1
active: SR leukemia -69.7% | RPMI-8226 leukemia -64.1% | IGROV1 ovarian -80.7% | OVCAR-3 ovarian -95.5% | T-47D breast -13.9% | SW-620 colon -80.9% | HCT-116 colon -48.5% | HCC-2998 colon 6.85%
inactive: OVCAR-8 ovarian 73.3% | OVCAR-5 ovarian 94.1% | OVCAR-4 ovarian 53.9% | SK-OV-3 ovarian 114% | HS 578T breast 58% | NCI/ADR-RES ovarian 67% | BT-549 breast 103% | MDA-MB-435 melanoma 27.2% | MCF7 breast 31.5% | KM12 colon 75.9%

CCN1C(=O)N(CC)C2C1NN=c1s/c(=C\c3cccnc3)c(=O)n12 (stereo unspecified)
active: OVCAR-3 ovarian -22.9% | MDA-MB-435 melanoma -46.6%
inactive: SR leukemia 15.1% | RPMI-8226 leukemia 47.5% | OVCAR-8 ovarian 35.8% | OVCAR-5 ovarian 42.1% | OVCAR-4 ovarian 44.1% | SK-OV-3 ovarian 42.7% | IGROV1 ovarian 30.7% | HS 578T breast 19.7% | NCI/ADR-RES ovarian 16.2% | T-47D breast 53.4% | BT-549 breast 57.3% | SW-620 colon 26.5% | MCF7 breast 21.7% | HCT-116 colon 15.8% | HCC-2998 colon 26.8% | KM12 colon 19.5%

CC(C)C(C(=O)NCCN1CCOCC1)N1C(=O)/C(=C/c2ccc(Br)cc2)SC1=S (stereo unspecified)
inactive: SR leukemia 111% | RPMI-8226 leukemia 98% | OVCAR-8 ovarian 108% | OVCAR-5 ovarian 102% | OVCAR-4 ovarian 105% | SK-OV-3 ovarian 112% | IGROV1 ovarian 108% | OVCAR-3 ovarian 104% | HS 578T breast 95.1% | NCI/ADR-RES ovarian 96.7% | T-47D breast 94.1% | BT-549 breast 99% | MDA-MB-435 melanoma 101% | SW-620 colon 102% | MCF7 breast 95.3% | HCT-116 colon 94.8% | HCC-2998 colon 107% | KM12 colon 99.7%

Cn1ccc(Nc2nccc(Oc3ccc(C(=O)Nc4cccc(F)c4)c(Cl)c3)n2)c1
inactive: SR leukemia 98.3% | RPMI-8226 leukemia 107% | OVCAR-8 ovarian 88.2% | OVCAR-5 ovarian 87.9% | OVCAR-4 ovarian 67% | SK-OV-3 ovarian 15.9% | IGROV1 ovarian 62.4% | OVCAR-3 ovarian 55.6% | HS 578T breast 96.9% | NCI/ADR-RES ovarian 96.6% | T-47D breast 38.8% | BT-549 breast 80.5% | MDA-MB-435 melanoma 81.3% | SW-620 colon 85.4% | MCF7 breast 85.9% | HCT-116 colon 86.8% | HCC-2998 colon 81.9% | KM12 colon 102%

O=C(CN1CCN(c2cc3c(cc2F)c(=O)c(C(=O)N/N=C/c2ccccc2O)cn3C2CC2)CC1)N/N=C\c1ccccc1O
inactive: SR leukemia 14.6% | RPMI-8226 leukemia 25.4% | OVCAR-8 ovarian 25.8% | OVCAR-5 ovarian 39% | OVCAR-4 ovarian 19.8% | SK-OV-3 ovarian 34.5% | IGROV1 ovarian 21.5% | OVCAR-3 ovarian 30.7% | HS 578T breast 57.4% | NCI/ADR-RES ovarian 23.6% | T-47D breast 17.9% | BT-549 breast 45.5% | MDA-MB-435 melanoma 17.6% | SW-620 colon 36.6% | MCF7 breast 10% | HCT-116 colon 15.6% | HCC-2998 colon 39.5% | KM12 colon 18.3%

COc1ccc(-c2nc(-c3nc4cc(C)c(C)cc4[nH]3)cc3c2[nH]c2ccccc23)cc1
inactive: OVCAR-8 ovarian 36.9% | OVCAR-5 ovarian 77.6% | OVCAR-4 ovarian 60.6% | SK-OV-3 ovarian 109% | IGROV1 ovarian 66.9% | HS 578T breast 56.9% | NCI/ADR-RES ovarian 41.7% | T-47D breast 52.1% | BT-549 breast 70.9% | MDA-MB-435 melanoma 49.2% | SW-620 colon 77.3% | MCF7 breast 39.1% | HCT-116 colon 18.1% | HCC-2998 colon 16.6% | KM12 colon 44.2%
active: SR leukemia -43.7% | RPMI-8226 leukemia -26.3% | OVCAR-3 ovarian -4%

COc1ccc(C2NN=C3c4ccccc4CCC32)cc1 (stereo unspecified)
inactive: RPMI-8226 leukemia 21.7% | OVCAR-8 ovarian 80.4% | OVCAR-5 ovarian 90.5% | OVCAR-4 ovarian 71.4% | SK-OV-3 ovarian 77% | IGROV1 ovarian 16.8% | OVCAR-3 ovarian 37.6% | HS 578T breast 62.3% | NCI/ADR-RES ovarian 29.9% | T-47D breast 35.3% | BT-549 breast 67.4% | SW-620 colon 29.9% | HCT-116 colon 64.4% | HCC-2998 colon 67.3% | KM12 colon 26.3%
active: SR leukemia 3.17% | MDA-MB-435 melanoma -15.7% | MCF7 breast 5.11%

CCN1CCN(c2nc(NNC(=O)c3ccccc3)nc(N3CCN(C(c4ccccc4)c4ccccc4)CC3)n2)CC1
inactive: RPMI-8226 leukemia 42% | OVCAR-8 ovarian 74.3% | OVCAR-5 ovarian 96.2% | OVCAR-4 ovarian 38.2% | SK-OV-3 ovarian 89.7% | IGROV1 ovarian 53.1% | OVCAR-3 ovarian 52.1% | HS 578T breast 79.2% | NCI/ADR-RES ovarian 79% | T-47D breast 40.7% | BT-549 breast 79.1% | MDA-MB-435 melanoma 60.2% | MCF7 breast 28.9% | HCT-116 colon 20.2% | HCC-2998 colon 31.7% | KM12 colon 58.4%
active: SR leukemia -20.5% | SW-620 colon 5.78%

Cn1ccc(=O)c(S(N)(=O)=O)c1
inactive: SR leukemia 72.5% | RPMI-8226 leukemia 66.5% | OVCAR-8 ovarian 101% | OVCAR-5 ovarian 94.3% | OVCAR-4 ovarian 95.8% | SK-OV-3 ovarian 126% | IGROV1 ovarian 124% | OVCAR-3 ovarian 112% | HS 578T breast 104% | NCI/ADR-RES ovarian 94.8% | T-47D breast 93.9% | BT-549 breast 82% | MDA-MB-435 melanoma 103% | SW-620 colon 105% | MCF7 breast 111% | HCT-116 colon 102% | HCC-2998 colon 102% | KM12 colon 103%
